Each structure is given as a SMILES string. The whole screen tested about 69,000 compounds, of which about 8,600 (12%) showed an effect of 50% or more. For the sample, strong results were picked, then their nearest neighbours and some compounds at random.

Consider 68 compounds from ChEMBL document CHEMBL4513216, “Probing the Open Global Health Chemical Diversity Library for Multistage-Active Starting Points for Next-Generation Antimalarials” (ACS Infect Dis, 2020).

In the assay the test system is Plasmodium berghei. Kind of assay: Screen against P. berghei liver stage (PbLuc), transformed with Luciferase, at 10uM. The class given is functional, HepG2. The note with it: tested at 10 uM.
On to `CN(CC(O)C(F)(F)F)C(=O)Nc1cccc(N2CCCC2)c1` (stereo not drawn), for which the INHIBITION was -16.4%. Under `Cc1ccc(CN2CC(O)CN(C(=O)OCC(C)C)CC2=O)cc1` (stereo not drawn) stands 18.4%. On to `CCOc1c(Br)cc(CNCCc2nnc3n2CCCCC3)cc1OC`, for which the INHIBITION is 55.4%. Under `Cc1cc(N(C)C)nc(C2(C)CCCN2CC(N)=O)n1` (stereo not drawn) stands 18.8%.

For `COC1C[C@@H]2CN(C(=O)c3[nH]nc4c3CCCC4)C[C@@H]2C1` (stereo partly drawn), the INHIBITION is listed as 24.8%. As for `CCc1c(C)nc2cc(-c3nccn3C)nn2c1N1CCCC(CO)C1` (stereo not drawn), the INHIBITION was 10.62%. The value for `Cc1cc2cc(C(=O)N[C@@H]3CC[C@@H](N4CCCC4)[C@@H]3O)ccc2o1` was 26.3%; that for `COC1(CNC(=O)c2cccc(C#N)c2)CCSC1` (stereo not drawn) was 8.7%; that for `CN(C)c1nc2c(c(=O)[nH]1)CCN(C(=O)c1ccc(=O)[nH]c1)C2` was 4.1%.

With `c1ccc(-c2ccc(C3CNCCO3)nc2)cc1` (stereo not drawn), the INHIBITION is reported as 84%. As to `Cc1nnc(CN2CCOC(c3ccc(Cl)c(Cl)c3)C2)o1` (stereo not drawn), the INHIBITION is reported as 15.9%.

`Cc1nnc(N2C[C@H](C(=O)NCc3ccco3)[C@@H]3CCO[C@@H]3C2)s1`: the INHIBITION is recorded as 15.4%.

Consider `O=C(Nc1cccnc1N1CCCC1)C1CCS(=O)(=O)C1` (stereo not drawn), for which the INHIBITION is recorded as -7.35%. On to `CC(C(=O)NC1CC1)N1CCN(Cc2ccn(C)c(=O)c2)CC1` (stereo not drawn), for which the INHIBITION is 7.42%. In the case of `Cc1nc(C)n(CC2CN(CCCOc3ccc(F)cc3)CCO2)n1` (stereo not drawn), the INHIBITION is reported as 25.6%. Turning to `CCN(CC)C(=O)[C@@H]1C[C@H](n2cc(-c3cccc(OC)c3)nn2)CN1`, the INHIBITION was 16.9%. As for `CCc1nc(C)sc1CN(Cc1ccncc1)C1CCN(C)CC1`, the INHIBITION worked out at 18.8%. Regarding `CCN(CC)Cc1nnc2sc(C(C)Oc3ccccc3)nn12` (stereo not drawn), the INHIBITION worked out at -2.93%.

On to `O=C(NCc1ccccc1)N1CCC(Oc2ncccc2Br)CC1`, for which the INHIBITION was determined as 74.4%. Under `Cc1cnn(CC2CCCN2C(=O)c2cc(C)nc3[nH]nc(C)c23)c1` (stereo not drawn) stands -37.7%; under `Cc1nc(CN2CCc3nc(NC(C)C)nc(C)c3C2)cs1`, 46.7%. Turning to `Cc1cc(C(=O)N2C[C@@H]3CCCO[C@@H]3[C@H](N3CCOCC3)C2)c(C)[nH]1`, the INHIBITION worked out at 4.02%. As to `Nc1nonc1C(=O)N1Cc2ccccc2OC2(CCOCC2)C1`, the INHIBITION was determined as 8.72%. `Cc1csc(N2CCCN(c3cc(C)nc(C)c3C#N)CC2)n1`: the INHIBITION is 91.9%. Turning to `Cc1cc2nccc(C3CCCN(C(=O)c4cnccn4)C3)n2n1` (stereo not drawn), the INHIBITION worked out at 33.2%. With `COc1ccc(CN2CC[C@H](NC(C)=O)[C@@H](O)CC2)c(F)c1`, the INHIBITION was determined as 38.2%. As for `Cc1nc(-c2ccccc2)ccc1C(=O)N1CCN(CCO)CC1`, the INHIBITION turned out to be 71.2%. In the case of `COCCC(=O)N1CCC2(CC1)CN(C(C)=O)Cc1ccccc1O2`, the INHIBITION is 14.805%. Regarding `CC(C)(C)C(=O)N1CCN(CCOc2cccc(C#N)c2)CC1`, the INHIBITION is -18%. For `Cn1ccnc1CN(Cc1ccccn1)Cc1ccccc1Cl`, the INHIBITION came out at 79.6%.

Regarding `CCn1cc(S(=O)(=O)N2CCCCCC2c2cc(C)no2)cn1` (stereo not drawn), the INHIBITION is given as -7.66%. The value for `COc1ccccc1NC(=O)N(CCO)Cc1ccsc1` was 77.6%. On to `c1ccc2ncc(CC3CCNC3)cc2c1` (stereo not drawn), for which the INHIBITION is 35%. Under `O=C(c1cc2ccccc2c(=O)[nH]1)N1CCN(CCO)CC1` stands 2.32%; under `c1csc(CN2CCC3(CCCN(c4nncs4)C3)C2)n1` (stereo not drawn), -79.8%; under `CC(=O)Nc1ccc(CNC(=O)CNCc2sc(C)nc2C)cc1`, 55.5%. As for `Cn1cccc1C(=O)N1C[C@H]2CN(CC3CC3)C(=O)[C@H]2C1`, the INHIBITION is on record as 2.26%.

`OC(COCc1cccs1)Cn1cc(Br)cn1` (stereo not drawn): the INHIBITION is -28.4%.

Consider `C[C@H]1CN(C(=O)c2cscn2)C[C@@]12CCN(c1ccsc1)C2=O`, for which the INHIBITION is recorded as 47.4%. Under `COCC1N(C(=O)N2CCOCC2)C2CCC1(O)CC2` (stereo not drawn) stands 33.6%; under `CC(NS(C)(=O)=O)C(=O)N1CCCN(Cc2cscn2)CC1` (stereo not drawn), 48.9%; under `Cc1ccc(CC(=O)N2CCCC(c3n[nH]c4nccnc34)C2)cc1` (stereo not drawn), 44.8%. For `c1cncc(C2CC3(CCN(c4cnccn4)CC3)c3ccccc32)c1` (stereo not drawn), the INHIBITION stood at 54.1%. `COc1ccc(CN2CCCn3cnc(COCC4CC4)c3C2)cc1`: the INHIBITION came to 42.6%. Under `Cc1ccoc1C1=NNC(=CN2CCCC(Cn3cncn3)C2)O1` (stereo not drawn) stands 27.1%; under `Cc1nnc(CN(C)C2CCN(Cc3nnc(C4CCC4)o3)C2)n1C` (stereo not drawn), 40.9%.

In the case of `O=C(Cn1cc(Cl)cn1)N1CCCC(c2ccn[nH]2)C1` (stereo not drawn), the INHIBITION is on record as 28%. For the compound `CCOC(=O)NCc1nn(CCN2CCCC2)c(=O)c2ccccc12`, the INHIBITION is recorded as 48.8%. As for `O=C(NCCN1CCc2ccccc21)c1cc(-c2ccc(O)cc2)n[nH]1`, the INHIBITION was 68.9%. `CCc1cc(C(=O)N2CC[C@@H](c3ccc4c(c3)OCO4)[C@H](O)C2)ccn1`: the INHIBITION was 26.5%. Turning to `Nc1ccnc(N2C[C@H](O)[C@@H](N3CCN(c4ccccn4)CC3)C2)n1`, the INHIBITION was determined as 37.2%. `Cc1cc(NCCN2CCNC2=O)nc2cc3c(cc12)CCC3`: the INHIBITION is given as 59.5%.

On to `CN(Cc1ccccc1)C(=O)CCN1C[C@H](C2CC2)[C@@H](N(C)C)C1`, for which the INHIBITION amounted to 14.9%. For the compound `Cc1nnsc1CN(C)C(=O)CN1CC2(CCNCC2)OC1=O`, the INHIBITION is reported as 51.8%. In the case of `Cc1nc(NC(=O)CCN2C(=O)c3ccccc3NC2C(C)C)sc1C` (stereo not drawn), the INHIBITION is given as 28.7%. Under `Cc1cccc(CN2C(=O)CC[C@@H]3[C@H]2CCN3CC2CCOCC2)n1` stands 38.1%; under `COc1ccc(F)cc1C(=O)N1CCn2c(nnc2C(F)(F)F)C1`, 6.33%; under `Cc1cc(-c2nc(-c3c(C)ncc4c3CCNC4)no2)nc(C)n1`, 33.7%. On to `CCn1nc(C)cc1C(=O)OCCNC(=O)c1ccccc1`, for which the INHIBITION is listed as -1.95%. Turning to `CCc1ccc(CN2CCc3ncnc(-c4cccnc4)c3CC2)o1`, the INHIBITION was -48.8%.

Regarding `O=C(c1cccnc1)N1CCC2(CC1)CCN(c1ccsc1)C2=O`, the INHIBITION is 16.6%. In the case of `O=C(O)CC1CN(Cc2ccccc2)CCO1` (stereo not drawn), the INHIBITION was 22.1%. Turning to `CCN(CC)C(=O)c1ccc(CNc2ncc(C#N)cc2Cl)cc1`, the INHIBITION is -22.8%. With `C[C@@H]1CN(C(=O)c2ccc[nH]2)C[C@]12CCN(CCN1CCCC1)C2=O`, the INHIBITION is on record as 48.4%. `COCCNc1nc2c(c(NCc3ccncc3)n1)CCNCC2`: the INHIBITION came to -3.19%. Under `Cc1nonc1OCCNC(=O)COc1ccc(Cl)cc1Cl` stands 7.38%; under `O=c1cc(Cn2ccnc2)nc2n1CCCN(Cc1cccs1)C2`, 53.4%; under `Cc1ccccc1C(N)c1ccncc1` (stereo not drawn), -1.38%.
